This is a sample that favours compounds with a hit; in the whole collection about 15% have one here.
RORgamma inh = ROR gamma (mouse) transcription inhibition | P51450 | Drosophila S2 Gal4-RORgamma UAS-luciferase reporter, 20 h | Potency, µM (series often up to 53.6 µM), hits mostly inhibitors | hit rate 5.4% among 310,000; also: nearly all actives have a fitted effect of over 60% in size
Target sequence (P51450 whole entry, looked up, the tested form may be a part): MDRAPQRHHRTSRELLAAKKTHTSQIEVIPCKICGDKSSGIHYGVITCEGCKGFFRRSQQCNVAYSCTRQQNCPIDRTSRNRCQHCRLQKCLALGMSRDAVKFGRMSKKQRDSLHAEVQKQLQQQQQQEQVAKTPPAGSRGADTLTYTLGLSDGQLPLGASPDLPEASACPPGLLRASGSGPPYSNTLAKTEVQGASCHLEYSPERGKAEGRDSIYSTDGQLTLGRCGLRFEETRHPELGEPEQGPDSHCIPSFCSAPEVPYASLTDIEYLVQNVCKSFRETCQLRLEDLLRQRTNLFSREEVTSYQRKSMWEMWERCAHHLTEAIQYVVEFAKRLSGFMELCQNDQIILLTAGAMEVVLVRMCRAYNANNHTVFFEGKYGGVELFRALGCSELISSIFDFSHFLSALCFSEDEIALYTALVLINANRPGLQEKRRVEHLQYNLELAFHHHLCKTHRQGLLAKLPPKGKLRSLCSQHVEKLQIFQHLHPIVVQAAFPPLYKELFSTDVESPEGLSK
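Schneider cells (Drosophila), stable Gal4 DBD–ROR gamma + UAS-luc; 1 hr cmpd preincubation; Cu2+ induction 700 uM final; 20 hr ambient; luminescence.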
TDP1 cell CPT = growth inhibition of DT40 Tdp1-/-;hTDP1 cells with camptothecin (screen for TDP1 inhibitors); Potency, µM (top dose mostly 46.2 µM), usual class: inhibitors; chicken DT40 Tdp1-/-;hTDP1 cells + 20 nM CPT, ATP luminescence, 48 h; AID 686979; hit rate 12% among 420,000; also: nearly all actives have a fitted effect of over 55% in size
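Cell growth measured by CellTiter-Glo luminescence after a minimum 48 h, 37 C compound exposure with 20 nM CPT in Tdp1-knockout DT40 cells stably expressing hTDP1, seeded 400/well; qHTS titration format.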
ELG1 repair inh = ELG1-dependent DNA repair inhibition; HEK293T ELG1-luciferase reporter, luminescence, 16 h; DNA damage induced by 5-fluorouridine; Potency, µM (top dose mostly 46.1 µM), usual class: inhibitors; hit rate 2.3% among 330,000; AID 504467; also: nearly all actives have a fitted effect of over 55% in size
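DMSO vehicle served as the neutral condition. Each well held 2,000 cells given 5-fluorouridine plus compound; after 16 hr at 37 °C/5% CO2, ONE-Glo was added and luciferase measured 30 min later.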
DT40 TDP1 no CPT = qHTS for Inhibitors of human tyrosyl-DNA phosphodiesterase 1 (TDP1): qHTS in cells in absence of CPT; DT40 Tdp1-/- hTDP1 cells, no CPT, ATP luminescence, 48 h; Potency, µM (highest dose often 46.2 µM), hits mostly inhibitors; hit rate 15% among 420,000; also: nearly all actives have a fitted effect of over 55% in size
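Luminescent ATP content (CellTiter-Glo) served as the growth readout. Knockout chicken DT40 cells expressing human TDP1 were exposed to compounds without camptothecin for a minimum 48 hr at 37 °C.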
12-LOX inh = blocks human arachidonate 12S-lipoxygenase; hit rate 1.1% among 580,000; P18054; AID 1671190; purified 12hLO, xylenol orange hydroperoxide absorbance; Potency, µM (series often up to 108 µM), actives largely listed as inhibitors
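Purified human 12hLO at 150 nM in 25 mM Hepes, 0.01% Triton X-100, pH 7.0, preincubated 15 min at room temperature with compound. Reaction started with 40 uM arachidonic acid, 30 min at room temperature. Hydroperoxide measured by Fe-xylenol orange, 573/405 nm absorbance ratio.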
Gal4-VP16 FLuc = inhibits Gal4-VP16 luciferase reporter, ROR gamma counter-screen | hit rate 3.5% among 310,000 | Potency, µM (titrated, usually from 53.6 µM), usual class: inhibitors | AID 2546 | Drosophila S2 Gal4-VP16 UAS-luciferase, luminescence, 20 h;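 also: Gal4-VP16 expression switched on by copper sulfate through the metallothionein promoter; nearly all actives have a fitted effect of over 50% in size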
Hits are given with their value; – = inactive; ? = inconclusive; · = no result shown; [ ] = another dose, or the depositor's remark. Calls follow the shape of the dose curve; as a rule, active = well fitted curve in the direction sought with a large enough effect; inconclusive = small, poorly fitted or top-dose-only effect, or another doubt; inactive = no such curve, though single readings can be large; an effect the other way counts as inactive or inconclusive.

SMILES	RORgamma inh	TDP1 cell CPT	ELG1 repair inh	DT40 TDP1 no CPT	12-LOX inh	Gal4-VP16 FLuc
O=C(NCCCN1CCN(c2cccc(Cl)c2)CC1)Nc1ccccc1C(F)(F)F	·	15µM	·	?	–	·
COc1cccc(C(=O)O/N=C(\N)c2ccccn2)c1	?	?	?	?	–	14µM
Cc1ccc2nc(NC3=NCN(Cc4ccccc4)CN3)nc(C)c2c1	–	·	–	·	·	–
CC(C)CCNC(=O)c1cc2cc(S(=O)(=O)N3CCCCC3)ccc2n1C	·	?	·	?	–	·
CCn1cc(CN2CCN(C(=O)c3ccoc3)CC2)ccc1=O	·	·	·	·	–	·
COc1ccc(NC(=O)N2CCC(N3CC4CC(C3)[C@H]3CCCC(=O)N3C4)CC2)c(C)c1 (stereo partly drawn)	·	·	·	·	–	·
CCOC(=O)c1cnn(-c2ccc(NS(=O)(=O)c3ccc(Cl)cc3)cc2)c1C(F)(F)F	?	?	23µM	?	?	–
Cc1ccc2[nH]c(C)c(CCN(Cc3ccncc3)C(=S)NC(C)(C)C)c2c1	·	·	·	·	–	·
CCc1ccc(CNC(=O)CN2C(=O)c3cccnc3Oc3ccc(Cl)cc32)cc1	·	?	·	16.4µM	–	·
O=C1CN(C(=O)c2ccc(S(=O)(=O)N3CCCC3)cc2)C(c2ccccc2)c2cc(Cl)ccc2N1 (stereo not drawn)	·	?	·	21µM	–	·
NNc1ccc(Cc2ccc(NN)cc2)cc1	·	·	·	·	20µM	·
O=C(NCc1ccccn1)c1ccc2c(=O)n(CCc3ccccc3)c(=O)[nH]c2c1	–	21µM	–	?	–	–
COc1ccc(NC(C)=O)cc1CNC(=O)COc1ccccc1C(=O)Nc1cccc(C)c1C	?	?	–	4.1µM	–	–
Cc1ccc(NC(=O)Cn2c(=O)n(CC(=O)NCCc3ccccc3)c(=O)c3ccccc32)cc1C	·	?	·	3.3µM	?	·
Cc1ccc(NS(=O)(=O)c2c[nH]c3ccc([N+](=O)[O-])cc23)cc1	·	·	·	·	–	·
Cc1nn(C)cc1CN(C)C(=O)c1cn2ccnc(-c3ccccc3)c2n1	·	·	·	·	–	·
Cc1cccc(NC(=O)C2c3ccccc3Oc3ccccc32)n1	–	14.6µM	–	?	–	–
Cc1ccc(S(=O)(=O)NCC(C)O)cc1C (stereo not drawn)	·	·	·	·	–	·
O=C(CCS(=O)(=O)c1ccc(F)cc1)Nc1nc(-c2ccccn2)cs1	10µM	8.2µM	?	7.31µM	–	–
CCOc1ccc(S(=O)(=O)Nc2cc3c(C(=O)OC)c(COC)oc3c3ccccc23)cc1	·	5.2µM	·	3.7µM	–	·
CCCC(C)Nc1oc(-c2ccc(Cl)cc2)nc1C#N (stereo not drawn)	·	·	·	·	–	·
Cc1noc(Cn2cnc3c(Cl)cc(Cl)cc3c2=O)n1	·	·	·	·	–	·
Cn1ccnc1CN1CCCC(CCc2ccccc2)C1 (stereo not drawn)	·	·	·	·	–	·
COc1ccc(OCCNC(=O)c2ccccc2OCC(=O)N2CCCCC2)cc1	–	21µM	23µM	18µM	–	–
CCOc1ccc(C(NC(=O)/C=C/c2ccco2)c2ccc(OC)c(OC)c2)cc1 (stereo not drawn)	–	–	?	–	?	–
SMILES	RORgamma inh	TDP1 cell CPT	ELG1 repair inh	DT40 TDP1 no CPT	12-LOX inh	Gal4-VP16 FLuc
Cc1ccc(C)c(NC(=O)CSc2nc3c([nH]c4ccccc43)c(=O)n2-c2ccc(F)cc2)c1	·	14.6µM	·	13µM	–	·
CCCCNc1cc(=O)n(C)c(=O)n1C	–	–	–	–	–	–
O=C(C#Cc1ccccc1)N[C@H]1CC[C@@]23CCCN2C(=O)CCC[C@H]3[C@H]1Cc1ccccc1	·	·	·	·	–	·
CSc1cccc(NC(=O)COc2coc(CN3CCSCC3)cc2=O)c1	·	·	·	·	–	·
O=c1[nH]c(CN2CCN(Cc3cccs3)CC2)nc2scc(-c3ccc(F)cc3)c12	·	·	·	·	–	·
CC(C)(C)OC(=O)CNC(=O)c1[nH]cnc1C(=O)NCCCCCNC(=O)OC(C)(C)C	?	23µM	?	15µM	–	–
COCCn1c(SCc2nc3sc(C(=O)OC)c(C)c3c(=O)[nH]2)nc2ccccc21	?	–	–	–	–	–
